Laboratory results from the supplement of paper PMC12636033.
± gives the standard deviation of the averaged measurements. In all, about 33,000 sequences were measured (“E-score (rank enrichment, -0.5 to 0.5)”: median about -0.0075, highest 2% from about 0.23 on). Shown is part of a subset that was picked to be rich in the highest values.

Each sequence was assayed on WT Max(13-93) synthetic (M65Nle) (assay: PBM 8-mer E-score (E-score (rank enrichment, -0.5 to 0.5)); higher = stronger preferential binding).
Procedure: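 Protein binding microarray (universal PBM chip covering all 10-mers in fixed probe flanks) with chemically synthesized human Max(13-93) bHLH-LZ analogs (not full-length Max) bearing noncanonical residues (hArg, Tha, Aib, Nle at 65) and aromatic Cys staples. Read-out per 8-mer (and its reverse complement): E-score (rank-based enrichment, -0.5 to 0.5) and Z-score of median probe intensity.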

Sequence	PBM 8-mer E-score
ACCACATA	0.00899 ± 0.073
ACGTGAGT	0.327 ± 0.035
GAATGGGA	0.0933 ± 0.016
CGATTATC	-0.178 ± 0.066
TATTAGAA	0.235 ± 0.07
ATTGAAAC	0.117 ± 0.092
GAGTCTTA	-0.0474 ± 0.024
CATAACAG	0.125 ± 0.021
ATTAACGG	0.153 ± 0.089
ATGGTAAC	0.159 ± 0.045
CAGAGTGC	-0.201 ± 0.058
CGGTCCAA	-0.19 ± 0.19
ACCATGGT	-0.00014 ± 0.21
CTGTGCAC	-0.091 ± 0.017
ATAACCCG	-0.0972 ± 0.023
ATTAATAC	0.102 ± 0.0018
CCGAATCG	-0.0138 ± 0.033
CAAAATAA	0.239 ± 0.012
CCCTTTGC	-0.0228 ± 0.044
AGCCTAGG	-0.0541 ± 0.089
CCAGGACC	-0.162 ± 0.086
AAGGCGTC	-0.0911 ± 0.022
TCAAAGGA	0.0761 ± 0.07
AACCCCAT	0.00208 ± 0.027
ACAGCATG	0.305 ± 0.01

Sequence	PBM 8-mer E-score
ACACACGA	0.252 ± 0.021
GACATGGC	0.073 ± 0.098
ACCATTCG	-0.0773 ± 0.11
AATGCATG	0.257 ± 0.054
GATATTAA	0.029 ± 0.025
CAATATAG	0.117 ± 0.021
ATGAATGC	0.114 ± 0.14
CAATAATG	0.0933 ± 0.042
CATGTTTA	0.302 ± 0.07
ACACGACT	0.123 ± 0.049
AACGTGAT	0.268 ± 0.014
TTAGAGAA	-0.00786 ± 0.18
AATTATGT	0.178 ± 0.038
ACGTGTCA	0.3263 ± 0.0031
ATAAAGTA	0.18 ± 0.043
ATCTTAGG	-0.0691 ± 0.031
CGTTGCCA	0.0775 ± 0.02
CTGCTTTA	0.169 ± 0.061
AAGCATCC	0.0408 ± 0.066
AAATATAT	0.248 ± 0.032
CCGTGCAG	-0.0417 ± 0.026
CACCGCGA	-0.226 ± 0.025
AAGCACGA	0.125 ± 0.0091
TAAAATAA	0.15 ± 0.0044
ACGCACGT	0.314 ± 0.041

Sequence	PBM 8-mer E-score
TCTTGGAA	-0.078 ± 0.026
CCACGTCC	-0.0561 ± 0.11
AATTCCCA	0.282 ± 0.0091
GGCAGACC	-0.189 ± 0.022
CGTATTCC	-0.096 ± 0.036
CCGTTCAC	-0.15 ± 0.0062
AGACGTCG	-0.117 ± 0.066
ACGACATG	0.0526 ± 0.047
TCATTGCA	0.0909 ± 0.036
AATATGTC	0.0761 ± 0.1
AACGTTCT	0.0268 ± 0.08
ACCTTCCC	-0.0595 ± 0.1
AAGCGCGC	0.0137 ± 0.0014
AAATCCAC	0.116 ± 0.058
AAAAAATA	0.246 ± 0.022
CATATGCG	0.252 ± 0.015
TATGCATA	0.181 ± 0.037
CGCCCGTC	-0.106 ± 0.034
AACCACGC	0.178 ± 0.04
CAGTGTCG	-0.18 ± 0.018
GATAACAA	0.0563 ± 0.033
ACGTGGTC	0.312 ± 0.022
ACCGCGCT	-0.146 ± 0.012
AAATGTTA	0.127 ± 0.032
AATCATCT	-0.0255 ± 0.056

Sequence	PBM 8-mer E-score
GAACACGC	0.105 ± 0.04
CCGTGACG	-0.0153 ± 0.0018
CATTCCGG	-0.206 ± 0.049
ACGTGTCG	0.339 ± 0.0083
AAGACGAC	0.0772 ± 0.12
ATACCACC	0.121 ± 0.028
GAAGGAGC	-0.0442 ± 0.0094
GATCTCGA	-0.159 ± 0.022
ATGCAGGG	0.0122 ± 0.03
CATACATC	0.135 ± 0.022
CATGTGTC	0.216 ± 0.053
CCGTTAGC	-0.112 ± 0.12
CCGTGGTA	-0.0399 ± 0.0038
CACACGCG	0.302 ± 0.017
ATCGTGAC	-0.123 ± 0.014
ATCCCTAC	0.0174 ± 0.027
ACTGCATG	0.0467 ± 0.031
AATATAGA	0.277 ± 0.044
CCAGGCGG	-0.0313 ± 0.028
CTATTACC	-0.0563 ± 0.029
GTGCCACA	-0.00257 ± 8.5e-05
ACACGTGC	0.4859 ± 0.0013
CCTCAACG	-0.187 ± 0.062
